From PubChem
VP16 counter = counter-screen for ROR gamma inhibitors: Gal4-VP16 reporter; hit rate 3.5% among 310,000; Drosophila S2 Gal4-VP16 UAS-luciferase, luminescence, 20 h; Potency, µM (top dose mostly 53.6 µM), for the others: at the highest dose activity, negative = inhibition, most hits filed as inhibitors; AID 2546;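 further: Gal4-VP16 expression switched on by copper sulfate through the metallothionein promoter; on the % scale 0 is the no-effect control and ±100 the full control effect; nearly all actives have a fitted effect of over 50% in size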
GLP1R ag = activates the human GLP-1 receptor; HEK293 GLP-1R CRE-luciferase, luminescence, 4-6 h; cells express a hypersensitive GLP-1R form; Potency, µM (top dose mostly 45.6 µM), for the others: top-dose activation, actives largely listed as activators; hit rate 0.007% among 380,000; AID 624172; further: % of control where 0% means no effect
Target sequence (P43220 whole entry, looked up): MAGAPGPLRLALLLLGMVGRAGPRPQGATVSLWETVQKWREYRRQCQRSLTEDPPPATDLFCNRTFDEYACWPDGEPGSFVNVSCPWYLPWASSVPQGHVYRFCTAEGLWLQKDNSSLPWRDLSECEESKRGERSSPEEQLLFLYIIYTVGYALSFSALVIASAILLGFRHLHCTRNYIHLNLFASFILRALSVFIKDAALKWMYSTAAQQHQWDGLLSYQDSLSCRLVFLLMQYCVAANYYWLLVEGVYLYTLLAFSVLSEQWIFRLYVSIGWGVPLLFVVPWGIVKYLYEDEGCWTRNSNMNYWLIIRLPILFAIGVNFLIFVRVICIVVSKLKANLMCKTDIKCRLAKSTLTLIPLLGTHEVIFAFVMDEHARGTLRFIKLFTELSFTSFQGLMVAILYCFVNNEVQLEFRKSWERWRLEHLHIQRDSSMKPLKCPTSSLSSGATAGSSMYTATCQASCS
GLP-1R inv ag = GLP-1 receptor (human) inverse agonism; HEK293 GLP-1R CRE-luciferase, luminescence, 24 h; GLP-1R form is constitutively active; Potency, µM (doses to about 38.3 µM), for inactives: top-dose activity change, negative = inhibition, most hits filed as inhibitors; hit rate 1.6% among 410,000; AID 624417; further: on the % scale 0 is the no-effect control and ±100 the full control effect; nearly all actives have a fitted effect of over 55% in size
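Stable HEK293 clone (constitutively active GLP-1R + cAMP-response luciferase); 200 cells/uL plated, 12 h pre-culture, compound 24 hr, 37 deg C/5% CO2; detection reagent 12 min RT; luminescence.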
RORg inh = inhibitors of mouse ROR gamma transcriptional activity; Potency, µM (highest dose often 53.6 µM), without a hit: at the highest dose activity change, negative = inhibition, usual class: inhibitors; P51450; hit rate 5.4% among 310,000; Drosophila S2 Gal4-RORgamma UAS-luciferase reporter, 20 h; further: on the % scale 0 is the no-effect control and ±100 the full control effect; nearly all actives have a fitted effect of over 60% in size
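Schneider cells (Drosophila), stable Gal4 DBD–ROR gamma + UAS-luc; 1 hr cmpd preincubation; Cu2+ induction 700 uM final; 20 hr ambient; luminescence.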
HEK293 tox = cytotoxicity in counter-screen for GLP-1R inverse agonists; AID 624418; Potency, µM (highest dose often 38.3 µM), without a hit: at the highest dose activity change, negative = inhibition, hits mostly inhibitors; HEK293 cAMP-luciferase reporter cells, luminescence, 24 h; hit rate 0.13% among 410,000;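 further: loss of luciferase light is scored as toxicity; on the % scale 0 is the no-effect control and ±100 the full control effect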
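Step one: seed cells (200 cells/uL, DMEM with 10% Nu serum, 1% pen-strep). Step two: 12-hour incubation at 37 deg C. Step three: pin 23 nL compound, incubate 24 hr. Step four: add luciferase reagent, read luminescence 12 min later.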
An asterisk follows results filed as active; u = inconclusive; x = not tested or not shown; [ ] = dose if it differs, or a comment. Rows were chosen to be rich in hits. Some 5.9% of all compounds tested hit in one or more screens of this group. The call rests on the fitted dose curve; in most records, active means well fitted curve in the direction sought with a large enough effect; inconclusive means small, poorly fitted or top-dose-only effect, or another doubt; inactive means no such curve, though single readings can be large; an effect the other way counts as inactive or inconclusive. Potency means the concentration at half of the fitted maximal effect.

SMILES	VP16 counter	GLP1R ag	GLP-1R inv ag	RORg inh	HEK293 tox
COC(=O)c1ccccc1C[C@]1(C(=O)OC)C=C[C@H](C)[C@@H](c2ccccc2)N1C(=O)C(F)(F)F	-18.7%	x	x	-11.2%	x
CCOC(=O)[C@]1(C(NC(=O)OC)c2ccccc2)CCCC1=O (some centres not stated)	-1.4%[10 µM]	x	x	-4.3%[10 µM]	x
C=CC(=O)CC	22.1%	x	x	26.8%	x
CCOc1ccc(CCNC(=O)Nc2cccc(OC)c2)cc1OCC	15.8%	-2.8%	11.2µM*	3.3%	-17.8%
CSc1ncc(Cl)c(C(=O)Nc2nnc(SC/C=C/c3ccccc3)s2)n1	-14.3%	-10.5%	-8.2%	1.7%	2.3%
COc1ccc(OC)c(CNC(=O)c2cc(=O)[nH]c3ccc(S(=O)(=O)N4CCCCC4C)cc23)c1 (configuration not stated)	x	x	-5.8%	x	-10.2%
CC(C)c1ccc(NC(=O)C(Cc2ccccc2)NS(=O)(=O)c2ccc3c(c2)CCC(=O)N3)cc1 (configuration not stated)	x	-2.7%	-17.0%	x	-9.3%
CCOC(=O)N1CCN(S(=O)(=O)c2ccc(C(=O)NNc3nc4cc(C)cc(C)c4s3)cc2)CC1	5.01µM*	-2.7%	u	11.2µM*	-22.8%
COc1ccc2nc(N=NC3=C(O)CC(C)(C)CC3=O)sc2c1	u	-0.2%	u	11.2µM*	u
CCOc1cccc(/C=N/NC(=O)c2cc(C3CC3)[nH]n2)c1O	2.82µM*	8.7%	u	2.24µM*	-12.5%
CCN1CCN(c2ncc3c(n2)CCN(Cc2ccc(Br)s2)C3)CC1	x	x	3.16µM*	x	-17.7%
O=C(NNc1nc(=O)c2cccnc2s1)c1ccccc1O	-89.6%	-1.6%	13.9%	0.0501µM*	13.8%
CN1CCN(c2c(/C=N/O)c3ccccc3n2C)CC1	2.1%	-0.5%	u	4.0%	-1.5%
Cc1cc(C)c2c(c1)/C(=N/NC(=S)Nc1ccc(F)cc1)CCC2	15.8µM*	-1.0%	u	-21.9%	8.7%
COc1ccc2oc(C(=O)c3ccccc3)c(N)c2c1	8.4%	-7.4%	u	-2.3%	2.1%
O=C1/C(=C/c2ccccn2)COc2ccccc21	-15.5%	25.3%	21.7%	-25.6%	-3.1%
N#CCCN(CCC#N)S(=O)(=O)c1ccc(C(=O)Nc2nnc(C3=COCCO3)o2)cc1	-4.5%	-7.3%	1.7%	-26.5%	4.7%
CCc1n[nH]c(=S)n1/N=C/C(C)=C\c1ccccc1	5.62µM*	7.5%	6.6%	7.08µM*	-11.6%
Nc1c(C(=O)NC2CCCCC2)c2nc3ccccc3nc2n1/N=C/c1ccco1	u	x	x	12.6µM*	x
COC(=O)C(C(=O)OC)C(Cc1cc(F)cc(F)c1F)NC=O (configuration not stated)	-1.2%	x	x	-7.8%	x
O=C(c1cccs1)c1ccc(-c2cccs2)s1	12.6µM*	-10.0%	u	-22.7%	94.0%
N#C/C(=C(/O)c1ccc([N+](=O)[O-])cc1)c1nnc2n1CCCCC2	u	0.0%	8.4%	17.8µM*	-5.7%
CCOc1ccccc1NC(=O)c1nc(S(=O)(=O)Cc2cccc(C)c2)ncc1Cl	2.51µM*	-3.0%	6.2%	8.91µM*	0.1%
CCOC(=O)CNC(=O)Nc1cc(C(=O)NCc2ccccc2OC)ccc1N1CCCC1	x	x	1.0%	x	2.7%
c1ccc2nc3c(nc2c1)[nH]c1ccccc13	-7.8%	5.4%	0.0%	u	10.3%
SMILES	VP16 counter	GLP1R ag	GLP-1R inv ag	RORg inh	HEK293 tox
O=C(CN1CCCCC1)NNc1nc(-c2ccccc2)c2cc(Cl)ccc2n1	3.98µM*	11.1%	23.9%	5.01µM*	-1.4%
CC(=O)N1CCc2c(sc3c2c(=O)n(CCc2ccccc2)c(=O)n3CC(=O)Nc2ccc(C)c(F)c2)C1	x	-0.6%	9.7%	x	0.4%
Cc1ccc(C(OCC(O)CNC(CO)C(O)c2ccc([N+](=O)[O-])cc2)c2ccccc2)cc1 (configuration not stated)	-4.4%	21.2%	8.91µM*	0.1%	-15.9%
Oc1cccc(C(Nc2nccs2)c2ccc3cccnc3c2O)c1 (configuration not stated)	3.55µM*	0.5%	u	1.41µM*	8.6%
COc1ccc(C(=O)N/C(=C\c2ccco2)C(=O)NCc2ccco2)cc1	-2.2%	-1.2%	-1.1%	-6.8%	1.0%
O=C(CCNS(=O)(=O)c1ccc(OC(F)(F)F)cc1)Nc1cccc(S(=O)(=O)N2CCCC2)c1	x	-2.7%	10µM*	x	4.3%
CCCCCC(=O)N1C[C@H](O)[C@@H](n2cc(-c3ccc(F)cc3)nn2)C[C@@H]1c1ccc(Cl)cc1	x	5.1%	10µM*	x	u
O=C(c1ccc(Br)cc1)c1cc([N+](=O)[O-])ccc1N1CCOCC1	2.8%	24.4%	1.41µM*	11.8%	u
CCCn1c(=O)c(C(=O)NCCc2ccc(Cl)cc2)c(O)c2ccccc21	u	-0.9%	6.1%	14.1µM*	13.9%
C=CCOC(=O)C1(C(NC(=O)OC)c2ccccc2)C(=O)Cc2ccccc21 (configuration not stated)	-3.2%	x	x	-8.7%	x
COc1ccc(-c2noc(CN(C(=O)C(C)Oc3ccc(C)cc3)C(C)C)n2)cc1 (configuration not stated)	x	x	u	x	1.7%
CC(=O)c1ccccc1Oc1cc(NN2CCCCC2)c([N+](=O)[O-])cc1[N+](=O)[O-]	4.2%	-5.4%	u	33.1%	0.0%
CC(C)OCCCNC(=O)CCCn1c(SCC(=O)c2ccc(F)cc2)nc2c(sc3ccccc32)c1=O	x	x	0.2%	x	18.5%
Cc1ccc(CNC(=O)c2ccc(C)c(S(=O)(=O)N3CCCCC3)c2)cc1	x	11.4%	u	x	-31.2%
Oc1ccc(O)c(Cc2nc3ccccc3[nH]2)c1	-29.4%	4.7%	9.0%	15.8µM*	7.9%
Cc1[nH]n(C(N)=S)c(=O)c1N=Nc1cc(-c2ccc(Br)cc2)[nH]n1	-9.2%	4.7%	6.5%	1.58µM*	-8.0%
CC(C)n1cc(/C=C2\NC(=O)N(c3cccc(Cl)c3)C2=O)c2ccccc21	5.5%	-14.6%	3.98µM*	-17.8%	-14.7%
CCN1CCN(c2ccc(NC(=O)c3ccc(Cl)c(S(=O)(=O)N4CCCC4)c3)cc2)CC1	x	-3.0%	3.55µM*	x	-10.1%
O=C(CCC(=O)Nc1ccc(Br)cc1)N/N=C/c1cc([N+](=O)[O-])ccc1O	-23.0%	2.8%	-6.5%	-33.7%	-4.0%
S=c1[nH]nc(C2CCCCC2)n1/N=C/c1ccco1	u	-2.7%	-0.7%	u	8.7%
Cc1cc(C(=O)COC(=O)c2ccc(O)cc2)c(C)n1-c1ccccc1F	-24.9%	2.8%	10µM*	u	-11.3%
